In all, about 65,000 compounds went through this assay and about 2,100 (3.2%) showed an effect of 50% or more. The median lay at about -52%. The entries come from a sample that favours strong results as a whole.
Tested on: Plasmodium falciparum
Assay: Screen against P. falciparum Asexual Blood Stage (ABS), at 5uM
Type: functional, Dd2
Conditions: tested at 5 uM

First: Cc1cccc(CN2C[C@@H]3OCCN(c4cnccn4)[C@@H]3C2)n1
Second: Cc1cccc(CN2CC[C@@H]3[C@@H]2CCN3Cc2cccs2)n1
The INHIBITION of the first is lower: 4.89% for the first, 29.9% for the second.

Going from `CC(Cc1ccccc1Br)NC(=O)CCS(C)(=O)=O` (stereo unspecified) to `Cc1ccccc1CN(CCN(C)C)Cc1ccc(S(C)(=O)=O)cc1`, the INHIBITION rises from -38.5% to 80.4%.

Going from `O=C1CCSCC(C(=O)N2CCC3(CC2)OCCO3)N1` (stereo unspecified) to `O=C(C1CCCO1)N1CCC2(CC1)CNCCO2` (stereo unspecified), the INHIBITION rises from -78% to -75.2%.

First: COCCCN1CCCC12CCN(c1ncccn1)CC2
Second: c1ccc(CO[C@@H]2C[C@H]3CN(c4ncccn4)CCN3C2)cc1
The INHIBITION of the first is higher: -22.9% for the first, -95.6% for the second.

Compared with `CC(C)N1[C@H](Cn2cncn2)C[C@@H]2CNCC[C@@H]21`, `CNC(=O)[C@@H]1C[C@H]2CN(c3ncccn3)C[C@H]2N1C(C)C` is lower in INHIBITION: -34.9% for the first, -98% for the second.

Compared with `c1coc(-c2nc(CNC3CCC4(CCNCC4)CC3)no2)c1`, `O=C(Cc1csc(-c2ccco2)n1)N1CCN(CCO)CC1` is lower in INHIBITION: 73.4% for the first, -30.8% for the second.

Compared with `Cc1cn2nc(N3CCCC3CC(C)(C)C)sc2n1` (stereo unspecified), `CN1CCCC1CCn1ccnc1-c1nc2ccccc2[nH]1` (stereo unspecified) is higher in INHIBITION: 71.6% for the first, 72.2% for the second.

Going from `COc1c(CNCCc2c[nH]c3cc(F)ccc23)c(C)nn1C` to `COc1c(CNCCc2c[nH]c3cc(F)ccc23)c(C(C)C)nn1C`, the INHIBITION rises from 50% to 59.7%.

First: COc1ccc(CCNCc2c(C)nn(C)c2N(C)C)cc1OC
Second: COc1c(CNCCc2c[nH]c3ccccc23)c(C)nn1C
The INHIBITION of the first is higher: 21.4% for the first, -60.7% for the second.

Compared with `O=C1[C@H]2CN(Cc3ccncc3)C[C@H]2CN1c1cncnc1`, `O=C1[C@H]2CN(Cc3ccccc3)C[C@H]2CN1c1cncnc1` is lower in INHIBITION: -49.7% for the first, -76.5% for the second.

Compared with `c1cncc(CO[C@H]2CO[C@@]3(CCN(Cc4ccoc4)C3)C2)c1`, `Cc1nc(CO[C@@H]2CC[C@H]3[C@H]2OCCN3Cc2cccnc2)cs1` is lower in INHIBITION: 23.3% for the first, -22.1% for the second.

Compared with `O=C(c1cccnc1-n1cncn1)N1CCC(Nc2ccccc2)CC1`, `CN1CCO[C@@H]2CN(C(=O)c3ccc4ncccc4c3)CC[C@@H]2C1` is higher in INHIBITION: -86.3% for the first, -46.1% for the second.

Going from `CCN1CCN(C(=O)COc2ccc(CN(C)S(C)(=O)=O)cc2)CC1` to `CC(C)=CCN1CCN(C(=O)COc2ccccc2)[C@H]2CS(=O)(=O)C[C@H]21`, the INHIBITION falls from 3.25% to -73.8%.

First: Cc1c(NC(=O)NC2CN3CCC2CC3)cccc1C(=O)N1CCCC1 (stereo unspecified)
Second: Cc1noc(C)c1CN1CCO[C@H]2CN(C(=O)N3CCCC3)C[C@H]21
The INHIBITION of the first is lower: -83.7% for the first, -14.9% for the second.

Compared with `CC(C)CCN1CCC2(CNS(=O)(=O)c3cccnc3O2)C1` (stereo unspecified), `CN(C)CCN1CCN(Cc2ccco2)Cc2cccnc21` is higher in INHIBITION: -5.49% for the first, 11.9% for the second.

First: Cc1nn(-c2ncccn2)c2c1C(c1cnn(C)c1C)SCC(=O)N2 (stereo unspecified)
Second: CC(C)(C)n1ncc2c1NC(=O)CSC2c1ccsc1 (stereo unspecified)
The INHIBITION of the first is higher: -1.18% for the first, -82.3% for the second.

First: Cc1cc(CN2CC[C@H]3C[C@H](c4nccs4)O[C@@H]3C2)no1
Second: Cc1cc(CN2CC[C@H]3C[C@H](C)O[C@@H]3C2)no1
The INHIBITION of the first is lower: -108% for the first, -86.2% for the second.

Compared with `COc1cccc(OC)c1CN1CC(=O)N(c2ccc(C)cc2)CC1C` (stereo unspecified), `COc1ccc(C(=O)C2CCCN(Cc3ccncc3)C2)cc1OC` (stereo unspecified) is lower in INHIBITION: 75.2% for the first, -128% for the second.

Compared with `Cc1cc(CN2CC[C@H]3[C@H]2CCN3C)oc1C`, `Cc1ccc(CN2CC[C@H]3[C@H]2CC(=O)N3c2cccnc2)o1` is lower in INHIBITION: 43% for the first, -38.1% for the second.

First: Fc1ccc2c(C3=CCN(Cc4nnc(C5CCC5)o4)CC3)c[nH]c2c1
Second: C1=C(c2c[nH]c3ncccc23)CCN(Cc2nnc(C3CC3)o2)C1
The INHIBITION of the first is higher: 83.9% for the first, -48.5% for the second.

Going from `Cc1cnc(CN2CC=C(c3c[nH]c4ncccc34)CC2)o1` to `Cn1cc(C2=CCN(CCC(=O)NCc3ccc(Cl)cc3)CC2)cn1`, the INHIBITION falls from 12.6% to 5%.

Going from `CCC(C)N(Cc1ccc(C)cc1)Cc1c[nH]c(C)n1` (stereo unspecified) to `CCc1cc(CNCc2ccccc2N(C)C2CCN(C)CC2)on1`, the INHIBITION falls from 77.5% to 74.5%.

First: Cc1cc(C)c(CNc2ncnc3c2cnn3C)c(=O)[nH]1
Second: CC(Cc1c(F)cccc1F)NC(=O)NCc1ncnn1C (stereo unspecified)
The INHIBITION of the first is lower: -55.6% for the first, -43.1% for the second.

Going from `O=C1CSC(c2ccc3c(c2)OCO3)c2cn[nH]c2N1` (stereo unspecified) to `Cc1noc(C)c1CN(C)C(=O)CN1CC(c2ccccc2)CC1=O` (stereo unspecified), the INHIBITION falls from -10.6% to -83.2%.

First: NCCC(Cc1ccccc1)c1ccco1 (stereo unspecified)
Second: CN1CCC(N(C)c2ccccc2CNCc2ccco2)CC1
The INHIBITION of the first is lower: 84.1% for the first, 85.9% for the second.

Going from `O=C(c1cscn1)N1CCC2(CN(Cc3ccncc3)C2)C1` to `Cn1cc(N2CC[C@@H]3CN(Cc4ccncc4)C[C@H]3C2=O)cn1`, the INHIBITION falls from -48% to -102%.

Going from `O=C(Nc1cccnc1)[C@H]1CN(Cc2cccs2)C[C@H]2OCC[C@@H]12` to `Nc1ncccc1CN1C[C@H]2OC(=O)N(Cc3ccccn3)[C@H]2C1`, the INHIBITION falls from 2.31% to -117%.

Going from `Cc1cc(CN2CCC(CNS(=O)(=O)c3ccc(Br)s3)CC2)c(C)o1` to `Cc1cc(CN2CCC(CNS(=O)(=O)c3ccc(C)s3)CC2)c(C)o1`, the INHIBITION falls from 91.6% to 87.7%.

Compared with `Cc1cc(CN2CCC(CNS(=O)(=O)c3ccccc3F)CC2)c(C)o1`, `Cc1noc(C)c1CNCc1ccccc1N(C)C1CCN(C)CC1` is lower in INHIBITION: 79.2% for the first, 73.6% for the second.

Compared with `Cc1ccc(CN2CCC3(CC2)C(=O)Nc2ccccc23)s1`, `Cc1nc(CC(=O)N2CCCC(N(C)Cc3ccccc3)C2)cs1` (stereo unspecified) is lower in INHIBITION: 46.9% for the first, -55.85% for the second.

Going from `O=C(c1ccnnc1)N1CCN2C[C@H](Oc3cccnc3)C[C@H]2C1` to `COCCN1CCO[C@H]2CCN(C(=O)c3ccnnc3)CC[C@@H]21`, the INHIBITION falls from 5.43% to -39.1%.

First: Cc1nn(C)c(Oc2ccc(Cl)cc2)c1CN1CCC(CN)C1 (stereo unspecified)
Second: COc1ccc(C(=O)C2CCCN(Cc3ccncc3)C2)c(OC)c1 (stereo unspecified)
The INHIBITION of the first is higher: 92.8% for the first, -17.9% for the second.

First: CC(C)C1CN(c2cccc(C#N)n2)CCCN1CC1CC1 (stereo unspecified)
Second: CC(C)C1CN(c2cccc(C#N)n2)CCCN1Cc1ccc(F)cc1 (stereo unspecified)
The INHIBITION of the first is lower: 84.3% for the first, 91.3% for the second.

Compared with `Cc1nc(N)nc(C)c1CC(=O)N1CCCN(CC2CC2)C(C(C)C)C1` (stereo unspecified), `Cc1nc(C)c(CC(=O)N2CCCN(CC3CC3)C(C(C)C)C2)c(=O)[nH]1` (stereo unspecified) is higher in INHIBITION: -198% for the first, -23.8% for the second.

Going from `N#Cc1cccc(N2CCCC3(CNCCO3)C2)n1` (stereo unspecified) to `N#Cc1cccc(N2CCOC3(CNCCOC3)C2)n1` (stereo unspecified), the INHIBITION rises from -104% to 17%.

Compared with `CCN1CCC2(COCc3c(C)nc(N4CCOCC4)nc32)C1` (stereo unspecified), `COc1ccc(C(=O)N2CCOC3(CNCCOC3)C2)c(OC)n1` (stereo unspecified) is higher in INHIBITION: -129% for the first, -97.3% for the second.

Compared with `CC(Cn1cccn1)NCc1csc2c1CCCC2` (stereo unspecified), `CC(Cc1cccc(F)c1)NCc1cnc(N2CCN(C)CC2)nc1` (stereo unspecified) is higher in INHIBITION: 39.2% for the first, 67.6% for the second.

Compared with `CC[C@H]1CN2CC[C@H]1C[C@@H]2CNC(=O)Nc1cccc(C#N)c1`, `CN(C)C1Cc2ccccc2N(S(=O)(=O)c2cccc(C#N)c2)C1` (stereo unspecified) is higher in INHIBITION: -82.6% for the first, 76.6% for the second.

Compared with `CC(C)n1ccnc1C1CCCN(c2ccnc3ccccc23)C1` (stereo unspecified), `Cc1c(CC(=O)N2CCN(C(C)C)CC2)nnn1-c1ccccc1` is lower in INHIBITION: 84% for the first, -40.6% for the second.

Going from `O=C(Nc1ccc(Cl)cn1)C1CCCN(CCc2ccncc2)C1` (stereo unspecified) to `Cc1cccc(-c2ncc(CNC(C)Cc3ccncc3)cn2)c1` (stereo unspecified), the INHIBITION falls from 71.9% to -115%.

Going from `O=C(CCc1nccs1)N1CCC(C(=O)O)(c2ccccc2)CC1` to `CN1CC[C@H](N(Cc2ccccc2)Cc2ccccc2)C[C@H](O)C1`, the INHIBITION rises from -56.3% to 72.1%.

Compared with `Cc1nc(CC(=O)N2CCCC[C@H](N(C)C)C2)cs1`, `CN(C)[C@H]1CCCCN(C(=O)c2cccc(-c3cccc(F)c3)c2)C1` is higher in INHIBITION: -56.95% for the first, 73.3% for the second.

First: O=C(c1ccnc(-n2cnnc2)c1)N1CCCC2(CCNC2)C1 (stereo unspecified)
Second: Cc1cnc(N2CCN(C)c3ncccc3C2)nc1
The INHIBITION of the first is lower: -120% for the first, -91.5% for the second.

Going from `CN1CCN(c2ncc(CNCCCc3cccc(F)c3)cn2)CC1` to `Fc1cnc(N2C[C@H]3CN(Cc4cccc(F)c4)C[C@H]3C2)nc1`, the INHIBITION falls from 71.5% to 21.5%.

First: CNC(=O)CN1CCO[C@H]2CN(CC3CC3)C[C@H]21
Second: Cc1noc(C)c1CN1C[C@@H]2OCCN(Cc3cnn(C)c3)[C@@H]2C1
The INHIBITION of the first is lower: -76.5% for the first, -2.02% for the second.

Going from `Cn1cc(CN2C[C@H]3CN(c4cncnc4)C(=O)[C@H]3C2)cn1` to `CNC(=O)[C@H]1C[C@@H]2CN(C(=O)c3ccncc3F)C[C@@H]2N1C`, the INHIBITION falls from -44.8% to -96.9%.

Compared with `CC(C)C(CNCc1cccc2c1OCO2)N1CCOCC1` (stereo unspecified), `CC(C)N1CCc2c(CN(C)Cc3ccco3)cncc2C1` is lower in INHIBITION: 76% for the first, -16.1% for the second.

First: CN1CC[C@@H]2OC[C@H](C(=O)N(C)Cc3ccccn3)C[C@@H]2C1
Second: CN1CC[C@H](N(Cc2ccccc2)CC2CC2)C[C@H](O)C1
The INHIBITION of the first is lower: -138% for the first, 80.8% for the second.

First: CN(C)CCNC(=O)CCn1ncc2c(Cl)cccc21
Second: CCc1cc(CN(C)C(=O)CN2CC(Cc3ccccc3)CC2=O)on1 (stereo unspecified)
The INHIBITION of the first is higher: 71% for the first, -126% for the second.

Going from `Cc1ccc(OCC(=O)N2CCN[C@H]3CS(=O)(=O)C[C@H]32)cn1` to `CCc1cc(CN(C)C(=O)CN2CC(c3ccccc3)CC2=O)on1` (stereo unspecified), the INHIBITION rises from -103% to -13.6%.

`Cc1noc(C)c1CN1CCN(C)c2ncccc2C1` gave an INHIBITION of -31.9%.
